# This is part of a sample that, as a whole, favours compounds with a hit. Of some 83,000 tested, about 20% had one in any assay.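 48-hour exposure, single concentration, 96-well plates; percent growth endpoint where 0 means no net growth. Active: below 10.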 Values without a mark were called inactive. Activity calls are given as the source filed them.
# Test system: SR leukemia
# Assay: NCI-60 one-dose screen, 48 h (100 = growth as untreated, 0 = no growth, -100 = all killed)
# Conditions: 10 µM unless noted
row,Compound,growth
1,Cc1ccc(-c2nc([P+](c3ccccc3)(c3ccccc3)c3ccccc3)c(N3CCOCC3)o2)cc1,5.72% (active)
2,Cc1cc(N2CCCCC2)nc(N(CCNc2ccnc3cc(Cl)ccc23)Cc2ccco2)n1,-15.8% (active)
3,Cc1cc(C)c(NC(=O)c2sc3nc4c(cc3c2N)CCCC4)c(C)c1,7.8% (active)
4,CCNCCCn1c2c(c3ccc([N+](=O)[O-])cc3c1=O)C(=O)c1cc(OC)cnc1-2,0% (active)
5,CCCC(=O)N1CCCCC1CC (centres undefined),102%
6,C#CCn1c(C)cc(C)c(C#N)c1=O,101%
7,Cc1cc2nc3c4cc([N+](=O)[O-])cc([N+](=O)[O-])c4n(CCN(C)C)c3nc2cc1C,5.05% (active)
8,Cn1c(/C(C#N)=C/c2ccc3ccccc3c2)cc2ccccc21,19.5%
9,CC(=O)O[C@H]1CC[C@]2(C)[C@H]3C(=O)C=C4[C@@H]5C[C@](C)(C(=O)N6CCCNCC6)CC[C@]5(C)CC[C@@]4(C)[C@]3(C)CC[C@H]2C1(C)C,-17.3% (active)
10,Cc1cc(N(CCNc2ccnc3cc(Cl)ccc23)Cc2ccco2)nc(Cl)n1,-14.5% (active)
11,COc1ccc2c(c1)c(-c1nc(-c3cn(C)c4ncccc34)cs1)cn2CCCN1CCCCC1,-39.1% (active)
12,NC(Cc1ccc(O)cc1)C(=O)N/N=C/c1ccccc1O (centres undefined),82.5%
13,CC(=O)NC1=C(C#N)C(c2ccccc2Cl)c2c(ccc3ccccc23)O1 (centres undefined),37.1%
14,COC(=O)[C@]12CC[C@@H](C)[C@H](C)[C@@H]1C1=CC[C@@H]3[C@@]4(C)C=C(O)C(=O)C(C)=C4CC[C@@]3(C)[C@]1(C)CC2,20.4%
